Measured values as given in the supplement of paper PMC12494721.
Counter-ions that a name gives are not always drawn.

Experiments:
Settings in all cases: incubation time: 27 h, anaerobic, 37 °C;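 for the amine columns active = adjusted P below 0.05 in both replicates with a change the same way and a mean fold change under 0.8 or over 1.25; inactive = the rest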
[1] = system: Clostridium sporogenes DSM 1664; test: growth (OD595) fold change vs plate DMSO controls (fold change (ratio)); higher = more growth
In short: (§1)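 The measure reported is growth, taken as fold change against the median of DMSO controls on the same plate. Anaerobic mGAM cultures in 96-well plates (27 h, 37 °C) were read at 595 nm, blank-subtracted, corrected for compound background using 20 µM compound solutions in water, and multiplied by a calibration factor of 5 to give OD. Any fold change above 1.5 became NA, and 2 biological replicates were averaged.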

Escherichia coli IAI1 [2] = test: as above
In short: as §1

[3] = system: Klebsiella aerogenes DSM 30053; test: as above
In short: as §1

[4] = system: Ruminococcus gnavus DSM 108212; test: as above
In short: as §1

[5] = system: Klebsiella aerogenes DSM 30053; test: fold change of Histamine concentration vs plate DMSO controls (fold change (ratio)); higher = more amine produced, active = hit call of the paper (significant change in both replicates, either direction)
In short: (§2)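 Anaerobic mGAM cultures of four gut bacterial strains were grown at 37 °C for 27 h in 80 µL wells, starting at OD 0.1 before 1:1 dilution. Compounds were at 20 µM final (sweeteners 50 µM). Whole cultures were extracted with cold acetonitrile/methanol containing 0.1% formic acid and centrifuged. Amines were quantified by LC–triple-quadrupole MS (dynamic MRM) against external calibration curves and drift-corrected within batch. Each value is the fold change versus plate DMSO controls, averaged over 2 biological replicates.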

[6] = system: Clostridium sporogenes DSM 1664; test: fold change of Tryptamine concentration vs plate DMSO controls (fold change (ratio)); higher = more amine produced, active = hit call of the paper (significant change in both replicates, either direction)
In short: as §2

[7] = system: Ruminococcus gnavus DSM 108212; test: as above
In short: as §2

Escherichia coli IAI1 [8] = test: fold change of Putrescine concentration vs plate DMSO controls (fold change (ratio)); higher = more amine produced, active = hit call of the paper (significant change in both replicates, either direction)
In short: as §2

[9] = system: Klebsiella aerogenes DSM 30053; test: as above
In short: as §2

Escherichia coli IAI1 [10] = test: fold change of Cadaverine concentration vs plate DMSO controls (fold change (ratio)); higher = more amine produced, active = hit call of the paper (significant change in both replicates, either direction)
In short: as §2

[11] = system: Klebsiella aerogenes DSM 30053; test: as above
In short: as §2

[12] = system: Ruminococcus gnavus DSM 108212; test: fold change of 2-Phenylethylamine concentration vs plate DMSO controls (fold change (ratio)); higher = more amine produced, active = hit call of the paper (significant change in both replicates, either direction)
In short: as §2

Compound	growth [1]	growth (Escherichia coli IAI1 [2])	growth [3]	growth [4]	fold change of Histamine concentration [5]	fold change of Tryptamine concentration [6]	fold change of Tryptamine concentration [7]	fold change of Putrescine concentration (Escherichia coli IAI1 [8])	fold change of Putrescine concentration [9]	fold change of Cadaverine concentration (Escherichia coli IAI1 [10])	fold change of Cadaverine concentration [11]	fold change of 2-Phenylethylamine concentration [12]
NC(=O)c1cccnc1 [Nicotinamide] (20 µM)	0.909	0.979	0.964	0.672	0.994 (inactive)	0.971 (inactive)	0.993 (inactive)	1.02 (inactive)	0.896 (inactive)	1 (inactive)	1.1 (inactive)	0.953 (inactive)
CC(CN(C)C)CN1c2ccccc2Sc2ccccc21 (stereo not drawn) [Trimeprazine tartrate] (20 µM)	1.23	1.01	1.07	0.937	0.989 (inactive)	1.08 (inactive)	0.804 (inactive)	0.885 (inactive)	1 (inactive)	1.02 (inactive)	1.01 (inactive)	0.818 (inactive)
CO[C@H]1/C=C/O[C@@]2(C)Oc3c(C)c(O)c4c(O)c(c5c(nc6cc(C)ccn65)c4c3C2=O)NC(=O)/C(C)=C\C=C\[C@H](C)[C@H](O)[C@@H](C)[C@@H](O)[C@@H](C)[C@H](OC(C)=O)[C@@H]1C [Rifaximin] (20 µM)	0.00823	0.438	0.844	0.306	1.15 (inactive)	0.0445 (active)	0.144 (active)	0.996 (inactive)	0.651 (active)	1.53 (active)	1.04 (inactive)	0.149 (active)
c1ccc2c(c1)ccc1ccccc12 [Phenanthrene] (20 µM)	0.976	0.992	0.975	0.96	1 (inactive)	1.02 (inactive)	1.07 (inactive)	0.992 (inactive)	0.817 (inactive)	0.904 (inactive)	1.12 (inactive)	1.09 (inactive)
COc1cccc2c1C(=O)c1c(O)c3c(c(O)c1C2=O)C[C@@](O)(C(C)=O)C[C@@H]3O[C@H]1C[C@H](N)[C@H](O)[C@H](C)O1 [Daunorubicin hydrochloride] (20 µM)	0.967	0.972	0.997	1.13	1.01 (inactive)	0.941 (inactive)	0.986 (inactive)	0.988 (inactive)	1.02 (inactive)	1.09 (inactive)	1.04 (inactive)	0.967 (inactive)
CCN(CC)C(=S)SSC(=S)N(CC)CC [Disulfiram] (20 µM)	1.03	0.988	0.991	1.38	1.06 (inactive)	0.992 (inactive)	1 (inactive)	1.09 (inactive)	1.03 (inactive)	0.969 (inactive)	1 (inactive)	0.955 (inactive)
CC1(C)O[C@@H]2C[C@H]3[C@@H]4C[C@H](F)C5=CC(=O)C=C[C@]5(C)[C@H]4[C@@H](O)C[C@]3(C)[C@]2(C(=O)CO)O1 [Flunisolide] (20 µM)	0.942	0.993	1.03	0.998	0.949 (inactive)	1.03 (inactive)	1.19 (inactive)	1.05 (inactive)	1.05 (inactive)	1.07 (inactive)	1.09 (inactive)	1.51 (inactive)
O=C(Oc1cccc2cccnc12)c1ccccc1 [Benzoxiquine] (20 µM)	1.09	0.939	1.04	1.13	0.957 (inactive)	1.03 (inactive)	1.03 (inactive)	0.984 (inactive)	1.02 (inactive)	0.995 (inactive)	1.01 (inactive)	1.07 (inactive)
NC(=O)N1c2ccccc2C=Cc2ccccc21 [Carbamazepine] (20 µM)	0.968	1.08	1.01	1.17	1.03 (inactive)	0.973 (inactive)	1.02 (inactive)	1.03 (inactive)	1 (inactive)	1.04 (inactive)	1.01 (inactive)	0.987 (inactive)
CC1(C)O[C@@H]2C[C@H]3[C@@H]4C[C@H](F)C5=CC(=O)CC[C@]5(C)[C@H]4[C@@H](O)C[C@]3(C)[C@]2(C(=O)CO)O1 [Flurandrenolide] (20 µM)	0.993	1.15	0.987	1.27	0.982 (inactive)	1.08 (inactive)	1.16 (inactive)	1.18 (inactive)	0.966 (inactive)	0.954 (inactive)	1.04 (inactive)	1.33 (inactive)
CC1c2cccc(O)c2C(O)=C2C(=O)C3(O)C(O)=C(C(N)=O)C(=O)C(N(C)C)C3C(O)C21 (stereo not drawn) [Doxycycline hydrochloride] (20 µM)	0.0027	0.0209	0.241	0.613	0.459 (inactive)	0.0313 (active)	0.225 (active)	0.219 (active)	0.659 (active)	0.412 (active)	0.724 (active)	0.288 (active)
COc1ccc(CNc2nc(N3CCC[C@H]3CO)ncc2C(=O)NCc2ncccn2)cc1Cl [Avanafil] (20 µM)	0.96	0.981	0.99	0.992	1.01 (inactive)	0.958 (inactive)	1.01 (inactive)	1.04 (inactive)	1 (inactive)	1.02 (inactive)	0.991 (inactive)	1.01 (inactive)
OCC(O)CN1CCN(c2ccccc2)CC1 (stereo not drawn) [Dropropizine] (20 µM)	0.934	1.02	1.02	1.1	1.08 (inactive)	1.04 (inactive)	1.05 (inactive)	0.998 (inactive)	1 (inactive)	1.04 (inactive)	0.992 (inactive)	1.05 (inactive)
O=S(=O)(O)c1cc(O)ccc1O [Ethamsylate diethylammonium salt] (20 µM)	0.89	0.975	0.98	0.997	1.07 (inactive)	0.982 (inactive)	1.05 (inactive)	0.989 (inactive)	1.02 (inactive)	1.02 (inactive)	0.99 (inactive)	1.09 (inactive)
N#Cc1ccc(C(c2ccc(C#N)cc2)n2cncn2)cc1 [Letrozole] (20 µM)	1.05	1.02	0.996	1.12	1.07 (inactive)	0.988 (inactive)	1.01 (inactive)	1.03 (inactive)	1.01 (inactive)	0.964 (inactive)	0.992 (inactive)	1.02 (inactive)
CCC(NC(C)C)C(O)c1ccc(O)c(O)c1 (stereo not drawn) [Isoetharine mesylate salt] (20 µM)	1.13	1.06	0.99	0.992	1 (inactive)	0.966 (inactive)	0.977 (inactive)	1.11 (inactive)	0.995 (inactive)	0.987 (inactive)	0.994 (inactive)	0.92 (inactive)
CCCCC1C(=O)N(c2ccccc2)N(c2ccccc2)C1=O [Phenylbutazone] (20 µM)	1.03	0.993	1.01	1.02	1.05 (inactive)	0.986 (inactive)	0.969 (inactive)	0.992 (inactive)	1.05 (inactive)	1.01 (inactive)	1.04 (inactive)	0.878 (inactive)
NS(=O)(=O)c1cc(Cl)c(Cl)c(S(N)(=O)=O)c1 [Dichlorphenamide] (20 µM)	0.963	0.998	1.2	0.536	0.902 (inactive)	0.966 (inactive)	0.572 (inactive)	1.06 (inactive)	1.01 (inactive)	0.995 (inactive)	1.03 (inactive)	0.54 (inactive)
CC[N+](CC)(CC(=O)Nc1c(C)cccc1C)Cc1ccccc1 [Denatonium benzoate] (20 µM)	0.911	1.2	1.02	1.02	0.934 (inactive)	0.999 (inactive)	0.99 (inactive)	1 (inactive)	0.995 (inactive)	0.91 (inactive)	1 (inactive)	0.945 (inactive)
COc1ccc(CCC(=O)c2c(O)cc(O[C@@H]3O[C@H](CO)[C@@H](O)[C@H](O)[C@H]3O[C@@H]3O[C@@H](C)[C@H](O)[C@@H](O)[C@H]3O)cc2O)cc1O [Neohesperidin Dihydrochalcone (Nhdc)] (50 µM)	1.25	0.987	1.01	1.05	1.02 (inactive)	1.01 (inactive)	0.995 (inactive)	1.01 (inactive)	1.02 (inactive)	0.96 (inactive)	0.99 (inactive)	0.961 (inactive)
CC(C)CN(C[C@@H](O)[C@H](Cc1ccccc1)NC(=O)O[C@H]1CCOC1)S(=O)(=O)c1ccc(N)cc1 [Amprenavir] (20 µM)	1.1	1.05	0.974	0.947	0.92 (inactive)	0.952 (inactive)	1.07 (inactive)	1.14 (inactive)	1.01 (inactive)	0.952 (inactive)	1.03 (inactive)	1.08 (inactive)
CC(=O)OCC(=O)[C@@]1(O)CC[C@H]2[C@@H]3CCC4=CC(=O)C=C[C@]4(C)[C@@]3(Cl)[C@@H](Cl)C[C@@]21C [Dichlorisone acetate] (20 µM)	1.03	1.01	1	0.886	0.984 (inactive)	1.01 (inactive)	1.01 (inactive)	1.05 (inactive)	1.01 (inactive)	1.04 (inactive)	1 (inactive)	0.997 (inactive)
Nc1cc(-c2ccncc2)c[nH]c1=O [Amrinone] (20 µM)	1.17	0.984	1.02	1.19	0.956 (inactive)	1.05 (inactive)	1 (inactive)	1.02 (inactive)	0.998 (inactive)	0.982 (inactive)	1.02 (inactive)	0.97 (inactive)
COc1cc(/C=C/C(=O)N2CCN(CC(=O)N3CCCC3)CC2)cc(OC)c1OC [Cinepazide maleate] (20 µM)	1.13	1.06	1.02	1.02	1.03 (inactive)	1.07 (inactive)	1.1 (inactive)	1.01 (inactive)	0.911 (inactive)	0.933 (inactive)	1.06 (inactive)	1.14 (inactive)
